# From PubChem BioAssay (NCI)
# Compounds without any hit were thinned out: in the full panel of roughly 79,000, 15% have a hit. Unmarked numbers belong to inactive results. Activity calls are given as the source filed them. No stated cut-off is given here; in the data, active means growth inhibition above about 70%; inactive means the rest.
# Experiment: NCI Yeast Anticancer Drug Screen. Data for the cln2 rad14 strain (AID 165);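 further: 0% = growth equal to vehicle treated cultures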
# Conditions: S. cerevisiae cln2 rad14 strain, at 5.0 µM (retest, dose inferred, filed as 0.5), active compounds read high
# Outline: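 The screen exposed genetically defined yeast (cln2 rad14) to test compounds and scored growth inhibition relative to vehicle-treated controls.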
row,Structure (SMILES),growth inhibition
1,NC1=NC2=C(CCCC2)C(c2cccs2)S1 (stereo not drawn),45%
2,CCC(C)(C)NCCCCCNc1cc(OC)cc2cccnc12,0%
3,C/C(=N\NC(=S)Nc1ccc([N+](=O)[O-])cc1)c1nc2ncccc2[nH]1,5%
4,COC(=O)c1ccc(SCC(=O)c2ccc([N+](=O)[O-])o2)cc1,-4%
5,CCCCCCCCCCCC(=O)OCCOP(=O)(OCC)OCC,-4%
6,COc1cccc2c1S(=O)(=O)C(c1ccccc1)=CC2=O,12%
7,CC(C)(C)c1ccc(-n2c3nc(=O)n(-c4ccccc4C(F)(F)F)c(=O)c-3cc3ccccc32)cc1,13%
8,CCOC(=O)c1cc(C)ccc1-c1ccc(C)cc1C(=O)OCC,-1%
9,NC(=O)C1C(=O)c2cccc3c2C1(Br)C(Br)CCC3 (stereo not drawn),2%
10,COC(=O)/C(=C/C=C(c1ccccc1)c1ccccc1)N(C(C)=O)C(C)=O,3%
11,Cc1ccc(C2COc3cc(O)c(O)cc3C2)cc1 (stereo not drawn),11%
12,COc1cc(C2=NCCO2)cc(OC)c1OC,-59%
13,O=C1c2cccc3cc([N+](=O)[O-])cc(c23)C(=O)N1O,20%
14,CCOc1ccccc1C(=O)Oc1cccc(C)c1,-21%
15,CCNc1cc(N)[n+](CC)c2n[nH]c(/N=C/c3cc(Cl)cc(Cl)c3O)c12,63%
16,CC(=O)OC1=Cc2ccccc2C(c2ccccc2)c2ccccc21 (stereo not drawn),20%
17,CCOC(=O)c1[nH]c(Br)c(-c2ccc(OC)c(OC)c2)c1Br,26%
18,C#C[C@]1(OC(C)=O)CC[C@H]2[C@@H]3CCC4=CC(=O)CC[C@@H]4[C@H]3CC[C@@]21C,9%
19,COc1ccc(CC2=CC(=O)C(=O)C=C2C)cc1,0%

row,Structure (SMILES),growth inhibition
1,O=C(O)CCC/C(=N\Nc1ccccc1)C(=O)O,0%
2,S=c1[nH]c2ccc(Br)cc2c(=S)n1-c1ccccc1,-1%
3,CC1(C)OC2C(COC(c3ccccc3)(c3ccccc3)c3ccccc3)OC(n3cnc4c(N)ncnc43)C2O1 (stereo not drawn),-4%
4,O=[N+]([O-])c1cnc(F)c(Br)c1,98% (active)
5,C=C(C#N)C(=O)OCC(CC)CC.C=C(C#N)C(=O)OCC(CC)CC.CS(C)=O.CS(C)=O.Nc1c(N=Nc2ccc(-c3ccc(N=Nc4cc(S(=O)(=O)[O-])c5ccccc5c4N)cc3)cc2)cc(S(=O)(=O)[O-])c2ccccc12.[Pt+2],-1%
6,CCCCCCCCCCS(=O)(=O)Nc1ccc(C(=O)NN)cc1,54%
7,COC(=O)c1ccc(C)cc1CC1Cc2cc(C)ccc2C1=O (stereo not drawn),21%
8,CCCCCOCC(=O)OC,2%
9,COc1ccc(C2c3cc4c(cc3OC(N3CCOCC3)C2C)OCO4)c(OC)c1 (stereo not drawn),18%
10,COC1/C=C\OC2(C)Oc3c(C)c(O)c4c(c3C2=O)C2=NC(C)(C)N(c3ccccc3)C2=C(NC(=O)/C(C)=C\C=C\C(C)C(O)C(C)C(O)C(C)C(OC(C)=O)C1C)C4=O (stereo not drawn),2%
11,C/C(=C/C(=O)N1c2ccccc2CC1c1c[nH]c2ccccc12)C(=O)O (stereo not drawn),-79%
12,CSc1nc(C)c(C(=O)CCN2CCOCC2)s1,-6%
13,Cn1c(=S)c2[nH]c(=S)[nH]c2n(C)c1=O,78% (active)
14,CC(C)CCC(C)(C)c1cc(O)ccc1O,14%
15,CCc1c(-c2ccccc2)c(CN2CCCCC2)c2ccccn12,-6%
16,Clc1ccc(CN2COc3c(ccc4cccnc34)C2)c(Cl)c1,-9%
17,Cc1[nH]c2ccccc2c1/C=C1/CCCCCCC1=O,3%
18,CCOC(=O)c1ccc(NC(=O)O/N=C(/Cl)CC)cc1,35%
19,COC1OC(COC(=O)c2ccccc2)CC1F (stereo not drawn),-24%
